Common to all, as to test: NCI-60 one-dose screen, 48 h (100 = growth as untreated, 0 = no growth, -100 = all killed)
Common to all, as to details: 10 µM unless noted

Assay [1] relates to RPMI-8226 leukemia.
Assay [2] has as its system OVCAR-8 ovarian.
The test system of assay [3] is OVCAR-5 ovarian.
Assay [4] relates to OVCAR-4 ovarian.
The test system of assay [5] is SK-OV-3 ovarian.
Assay [6] deals with IGROV1 ovarian.
Assay [7] deals with OVCAR-3 ovarian.
In assay [8] the test system is NCI/ADR-RES ovarian.
In assay [9] the test system is T-47D breast.
Assay [10] has as its system HS 578T breast.

Molecules are shown by their SMILES. The panel holds about 83,000 compounds, 20% with a hit somewhere; the sample as a whole holds those more often.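 Growth was measured after 48 h exposure to one concentration of compound in 96-well plates. Values under 10 count as active.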 A number with no mark means an inactive call. Activity calls are given as the source filed them.

As to `CN1CCN(Cc2ccc(NC(=O)c3cncc(C#Cc4nc(N)nc5[nH]ncc45)c3)cc2C(F)(F)F)CC1`, the growth in assay [1] is 55.2%; in assay [2], 100%; in assay [3] it was 108%; in assay [4], 88.8%; in assay [5], 122%; in assay [6] it was 109%. Further, the results for the growth in [7], in assay [8] and in [9] were 66.5%, 114% and 93.5%, respectively.
Regarding `O=c1oc2ccc(-c3ccc(F)cc3F)cc2c(=O)n1-c1ccc(Cl)c(C(F)(F)F)c1`, the growth in assay [1] is 3.09% (active); in [2], 8.57% (active); in assay [3], 74.8%; in [4], 21.6%; in assay [5], -9.2% (active); in [6] it was 35.3%. Also, the growth was 7.34% (active) in assay [7], 14.6% in assay [10], 6.43% (active) in [8] and -11% (active) in assay [9].
As for `COc1ccc(-n2c(C(O)c3ccccc3)n[nH]c2=S)cc1` (configuration not stated), the growth in assay [1] is 93.3%; in [2], 103%; in assay [3], 93.4%; in assay [4] it was 102%; in assay [5], 101%; in [6], 99.1%. Besides, the growth in [7] is 95.8%; in assay [10], 111%; in assay [8], 103%; in [9], 97.7%.
For `Cc1c(C(=O)OCCO)cc(-c2ccc(Cl)cc2)n1-c1ccc(Cl)cc1Cl`, the growth in assay [1] was 84.9%; in assay [2], 83.8%; in [3] it was 84.1%; in assay [4], 97.3%; in assay [5] it was 72.7%; in assay [6], 90.2%. Further, the growth in assay [7] is 91.9%; in assay [10], 81.3%; in [8], 77.1%; in assay [9], 62%.
Turning to `CC/C=C\C[C@H](O)C/C=C1/C(=O)C=C[C@@H]1C/C=C\CCCC(=O)OCCS(=O)(=O)c1ccccc1`, the growth in [1] was 14.6%; in [2], 26.3%; in assay [3] it was 121%; in [4] it was 84.3%; in assay [5], 104%; in assay [6] it was 100%. The growth is 20.7% in assay [7], 36.2% in assay [10], 75.2% in assay [8] and 18.3% in assay [9].
For `COc1ccc(N(C)c2nc(N)nc3sc4c(c23)CCCC4)cc1`, the growth in assay [1] was 25.3%; in assay [2], 14%; in [3], 49.8%; in assay [4] it was 36.2%; in assay [5], 20.7%; in assay [6], 17.2%. Moreover, the growth in assay [7] is 1.77% (active); in assay [10], 26.9%; in assay [8] it was 2.25% (active); in [9], 70.3%.
On to `COc1ccc(OC)c(N(CCN2C(=O)c3ccccc3C2=O)C(=O)CCl)c1`, for which the growth in [1] is 32.9%; in [2] it was 65.6%; in assay [3] it was 65.9%; in assay [4], -49.5% (active); in assay [5], 91.3%; in [6] it was -73.4% (active). Moreover, the growth is 14.6% in assay [7], 52.6% in [10], 49.2% in [8] and 95.4% in assay [9].
Consider `CN1CCN(Cc2ccc(C(=O)Nc3cncc(C#Cc4cnc5cccnn45)c3)cc2C(F)(F)F)CC1`, for which the growth in [1] was 29%; in [2] it was 78.7%; in assay [3], 47.2%; in assay [4], 41.8%; in [5], 78.9%; in [6], 31.5%. For the same compound, the growth was 63.3% in assay [7], 54.8% in [10], 91.6% in assay [8] and 81.2% in [9].
For the compound `CC(C)CCOc1ccc(-c2n[nH]c(C(F)(F)F)c2-c2cncc(C#N)c2)c(O)c1`, the growth is -31.8% (active) in assay [1]; 12.5% in assay [2]; 36.9% in [3]; 20.5% in [4]; -7.94% (active) in assay [5]; 46.9% in assay [6]. The growth in [7] was 2.95% (active); in assay [10] it was 18%; in assay [8], 2.45% (active); in assay [9] it was 2.83% (active).
For the compound `c1ccc(CNc2nc(Nc3ccccc3)nc3ccccc23)cc1`, the growth in assay [1] was 45.4%; in assay [2], 34.9%; in [3], 72.8%; in assay [4] it was 36.8%; in assay [5], 3.4% (active); in assay [6], 63.2%. For the same compound, the growth is 39.6% in assay [7], 44.4% in [10], 62.3% in assay [8] and 77.4% in [9].
As to `O=c1oc2ccc(F)cc2c(=O)n1-c1ccc(Cl)cc1F`, the growth in assay [1] was -23.1% (active); in assay [2] it was 9.27% (active); in assay [3], 17.6%; in assay [4] it was 13.3%; in assay [5], -11.5% (active); in [6] it was 18.9%. Further, the figures for the growth in [7], in assay [8] and in assay [9] were 8.61% (active), 2.98% (active) and -19% (active), respectively.
For `COc1ccc(C2=NN(/C=C3\SC(=O)NC3=Nc3ccc(F)cc3)C(c3ccc(F)cc3)C2)cc1` (configuration not stated), the growth was 88.7% in [1]; 95.3% in [2]; 96.1% in [3]; 101% in assay [4]; 102% in assay [5]; 97.9% in assay [6]. Moreover, the growth in [7] was 104%; in [10], 99%; in assay [8] it was 103%; in assay [9], 89.7%.
`CCn1c(Cc2ccccc2Nc2c(Cl)cccc2Cl)nnc1SCC(=O)NN1C(=O)/C(=C/c2cccc(OC)c2OC)SC1=S`: the growth is 94.3% in assay [1]; 99% in assay [2]; 99.2% in assay [3]; 94.2% in assay [4]; 107% in assay [5]; 99% in assay [6]. The growth is 108% in assay [7], 94.7% in [10], 104% in assay [8] and 86% in assay [9].
For `O=S(=O)(c1ccc(NC(=S)NC23CC4CC(CC(C4)C2)C3)cc1)N1CCCCC1`, the growth in assay [1] is -11.6% (active); in assay [2] it was 82.9%; in [3] it was 94.4%; in assay [4] it was 86.4%; in assay [5], 106%; in assay [6], 94.3%. The growth in assay [7] was 5.73% (active); in assay [10] it was 88.8%; in assay [8] it was 88.2%; in assay [9], 90.5%.
For the compound `COc1ccc(/C=C2\N=C(c3ccccc3)N(c3ccc(-c4nc5ccc(C)cc5s4)cc3)C2=O)cc1`, the growth in assay [1] was 69.3%; in [2], 92%; in [3] it was 84.7%; in assay [4], 64.6%; in assay [5], 94.2%; in assay [6], 58.6%. Also, the growth is 72.2% in assay [7], 102% in [10], 93.6% in assay [8] and 54.1% in assay [9].
In the case of `CCOC(=O)C1=C(C)N=c2s/c(=C\c3cc(Cl)ccc3O)c(=O)n2C1c1ccc(OC)cc1` (configuration not stated), the growth in assay [1] was 78.6%; in [2], 90.4%; in assay [3] it was 93.1%; in assay [4], 94.7%; in [5] it was 104%; in [6] it was 87.6%. The growth in assay [7] was 95.5%; in assay [10], 117%; in assay [8], 85.6%; in [9] it was 82%.
`NC1C(N)C(N)C1N` (configuration not stated): the growth was 93.3% in [1]; 100% in [2]; 95.7% in assay [3]; 105% in assay [4]; 92.5% in assay [5]; 99.6% in [6]. Besides, the growth in [7] is 111%; in [10], 112%; in [8], 99.6%; in assay [9], 102%.
As to `COc1ccc(C(O)(CCC(C)C)C(CN2CCOCC2)c2ccc(Cl)cc2)cc1` (configuration not stated), the growth in assay [1] is 46.8%; in [2], 67.1%; in assay [3], 103%; in [4], 84.6%; in [5] it was 97.7%; in [6], 85.1%. Besides, the growth in assay [7] was 6.49% (active); in [10] it was 103%; in assay [8] it was 29.4%; in assay [9], 87.5%.
For `COc1cc(C2C3=C(COC3=O)N(CCO)c3cc4c(cc32)CCC4)cc(OC)c1O` (configuration not stated), the growth in assay [1] is 32.2%; in assay [2], 22.6%; in assay [3], 56.6%; in assay [4] it was 38.2%; in [5], 37.7%; in assay [6], 17.5%. Further, the growth in assay [7] was -35.5% (active); in assay [10] it was 32%; in [8], 52.8%; in [9], 46.4%.
Consider `O=c1oc2ccc(I)cc2c(=O)n1-c1ccc(Cl)cc1F`, for which the growth is -24.8% (active) in assay [1]; 8.33% (active) in assay [2]; 21.5% in assay [3]; 15.8% in assay [4]; -1.52% (active) in assay [5]; 18.7% in assay [6]. The growth in assay [7] is 8.51% (active); in assay [10] it was 5.48% (active); in assay [8], 8.36% (active); in assay [9], -12% (active).
For the compound `COc1ccc(Nc2cc(C)nc(NCc3ccccc3)n2)cc1`, the growth was 8.08% (active) in assay [1]; 24.1% in [2]; 62% in assay [3]; 46.7% in assay [4]; 92.5% in assay [5]; 37.5% in assay [6]. Further, the growth in [7] was 6.99% (active); in [10], 60.5%; in assay [8], 77.8%; in assay [9], 63%.
Take `COc1ccc(C(=O)C2CC2c2ccc(Cl)cc2)cc1` (configuration not stated): the growth in assay [1] was 38.4%; in assay [2], 78.2%; in assay [3], 115%; in assay [4] it was 72.2%; in assay [5], 104%; in assay [6], 83.7%. Further, the growth in [7] is 74.7%; in assay [10] it was 82.4%; in [8], 78.9%; in assay [9], 80.8%.
Take `CC1=CCC(OC(=O)C(C)(C)CCC(O)(C(=O)OC2(C(C)C)CCC3(C)OC3C2)C(C)C)(C(C)C)CC1` (configuration not stated): the growth is -37.8% (active) in [1]; -41.7% (active) in assay [2]; -77.9% (active) in [3]; -84.1% (active) in assay [4]; -92.2% (active) in assay [5]; -60.5% (active) in assay [6]. For the same compound, the growth in assay [7] is -97% (active); in [10] it was -7.09% (active); in assay [8] it was -9.23% (active); in [9], -55.2% (active).
Regarding `O=C(Nc1ccc(Cl)cc1)c1cc2ccccc2cc1OP(=O)(O)O`, the growth is -10.1% (active) in assay [1]; 27.9% in assay [2]; 69.1% in assay [3]; 25% in assay [4]; 19% in assay [5]; -1.26% (active) in assay [6]. The growth in assay [7] is 10.7%; in assay [8], 16.6%; in assay [9], 25.4%.
Turning to `O=c1oc2ccc(I)cc2c(=O)n1-c1ccc(I)cc1F`, the growth in assay [1] is -31.2% (active); in assay [2], 9.03% (active); in assay [3], 27.1%; in [4], 16.7%; in assay [5], 0.665% (active); in assay [6], 15.9%. Moreover, the growth in [7] is 7.88% (active); in assay [10] it was -4.47% (active); in assay [8], 9.94% (active); in assay [9], -3.25% (active).

The record behind these values is PubChem BioAssay (NCI).
